Measurements taken from PubChem BioAssay.
Several values for one entry are separate records, joined by “and”; a condition that tells them apart may be missing. Equal entries are not always repeated. Activity calls are given as the source filed them. Cut-off read from the data, not from the text of the source, unless noted: active = inhibition above about 80%; inactive = the rest.

How the values were obtained:
[1] = viability loss with induced miR-34 in A549 – imaging, A549 dox-inducible miR-34, nuclei and caspase counts, primary screen (AID 1347080;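 active = compounds whose cell count with miR-34 switched on is under 0.7 times the count with it off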); settings: A549 miR-34 inducible, Hoechst nuclei count, 48 h
[2] = MELAS cybrid and Rieske KO viability enhancers – cell-based, MELAS cybrids, Rieske KO mouse fibroblasts, CellTiter-Glo, primary screen (AID 1508586;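 active = mean z-score across replicates of 1.96 or higher in either the MELAS or the Rieske mutant cell line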;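 note: z relative to plate mean and SD of compound and empty wells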); settings: low glucose
[3] = growth inhibition, single agent or in combination, cell-based, chromothripsis tumors, cisplatin or BGB combos (AID 1671449); settings: LFS_MB_P medulloblastoma cells;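 note: cells exposed for 96 hours; 0% = vehicle DMSO and 100% = killing by high DMSO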
[4] = growth inhibition, single agent and combos, cell-based, chromothripsis tumors, cisplatin or BGB combos (AID 1671450); settings: HDN33 neuroblastoma cells, stronger effect = higher value;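 note: cells exposed to compound for four days; 0% = vehicle DMSO and 100% = cell killing by high DMSO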
[5] = growth inhibition, single agents and combos, ICB984, cell-based, cisplatin or BGB combos, synergistic combos for chromothripsis tumors (AID 1671451; call rule not given here;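 note: cells exposed for 96 hours before readout; 0% = vehicle DMSO and 100% = killing by high DMSO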); settings: ICB984 medulloblastoma cells, drug combinations, stronger effect = higher value
[6] = growth inhibition, single agents and combos, LFS_MB_1R, cell-based, cisplatin or BGB combos, synergistic combos for chromothripsis tumors (AID 1671452); settings: LFS_MB_1R medulloblastoma cells, stronger effect = higher value;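 note: cells exposed for 96 hours before readout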
[7] = growth inhibition, single agents and combos, HTB85, cell-based, BGB or cisplatin IC20 combos, synergistic combos for chromothripsis tumors (AID 1671453); settings: HTB85 osteosarcoma cells, drug combinations, stronger effect = higher value;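 note: cells exposed for 96 hours before readout; 0% = vehicle DMSO and 100% = high DMSO killing control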
[8] = growth inhibition, single agents and combos, CRL2098, cell-based, BGB or cisplatin IC20 combos, synergistic combos for chromothripsis tumors (AID 1671454); settings: CRL2098 osteosarcoma cells, drug combinations, stronger effect = higher value;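 note: cells exposed for 96 h before readout; 0% = vehicle DMSO and 100% = killing by high DMSO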
[9] = growth inhibition, single agents and combos, HD-MB03, cell-based, BGB or cisplatin IC20 combos, synergistic combos for chromothripsis tumors (AID 1671455; in the data active = inhibition above about 83%;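 note: 0% = vehicle DMSO and 100% = high DMSO as cytotoxic control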); settings: HD-MB03 medulloblastoma cells, stronger effect = higher value
[10] = growth inhibition, single agents and combos, UWB1.289, cell-based, BGB or cisplatin combos, synergistic combos for chromothripsis tumors (AID 1671456); settings: UWB1.289 ovarian carcinoma cells, stronger effect = higher value;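 note: cells exposed to compound for four days; 0% = vehicle DMSO and 100% = killing by high DMSO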
[11] = growth inhibition, single agents and combos, LFS_MB_2R, cell-based, cisplatin combos, synergistic combos for chromothripsis tumors (AID 1671457); settings: LFS_MB_2R medulloblastoma cells, stronger effect = higher value;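 note: cells exposed to compound for four days before readout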
[12] = growth inhibition, MDA-MB-436, cell-based, BGB or cisplatin combos, synergistic combos for chromothripsis tumors (AID 1671458; call rule not given here;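 note: cells exposed for 96 hours; 0% = vehicle DMSO and 100% = killing by high DMSO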); settings: MDA-MB-436 breast carcinoma growth inhibition, drug combinations, stronger effect = higher value
[13] = UWB1.289_BRCA1 ovarian cancer growth, cell-based, BGB or cisplatin combinations (AID 1671459); settings: UWB1.289 BRCA1 ovarian carcinoma, drug combinations, stronger effect = higher value
[14] = drug combination toxicity in non-malignant astrocytes – cell-based, BGB or cisplatin IC20 combos, cytotoxicity control for chromothriptic childhood tumor combination screen (AID 1671460); settings: Human astrocytes, viability inhibition, drug combinations, at 0.5 µM, stronger effect = higher value;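 note: cells exposed to compounds for 96 hours before viability readout; 0% = vehicle and 100% = killing control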
[15] = BT084 cell growth, single and combined drugs, ICGC_MB145, cisplatin and BGB IC40 combos (AID 1671461); settings: BT084 medulloblastoma cells, drug combinations, stronger effect = higher value;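 note: cells exposed to drugs for 96 hours; 0% = vehicle DMSO and 100% = high DMSO full killing control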
[16] = RCMB18 cell growth, single agent and combined, cisplatin and BGB IC40 combos (AID 1671462); settings: RCMB18 medulloblastoma cells, stronger effect = higher value;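 note: cells exposed to compound for four days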
[17] = CRL1545 cell growth, single agent and combined, cisplatin and BGB IC20 combos (AID 1671464); settings: CRL1545 osteosarcoma cells, stronger effect = higher value;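 note: cells exposed to compound for 96 hours before readout; 0% = vehicle DMSO and 100% = high DMSO killing control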
[18] = measured here: combination with BGB IC40, at 0.05 µM
[19] = measured here: with BGB IC20 combination, at 0.5 µM
[20] = measured here: with cisplatin IC20 combination, at 0.5 µM
[21] = measured here: combination with cisplatin, at 0.5 µM
[22] = measured here: combination with cisplatin, at 5 µM

Nc1ccn(C2OC(CO)C(O)C2(F)F)c(=O)n1 (centres undefined)
fold change ([1]; stronger effect = lower value, cell number ratio, induced over uninduced): 1.02 (inactive) | fold change ([1]; measured here: relative caspase fold change +Dox/-Dox): 0.857 | cell count ([1]; measured here: total cells with miR-34 induction, stronger effect = lower value): 1840 | cell count ([1]; measured here: total cells without miR-34 induction): 1810 | z-score ([2]; MELAS cybrid survival, CellTiter-Glo 48 h, stronger effect = higher value): 2.35 (active) | z-score ([2]; Rieske KO mouse fibroblast survival, CellTiter-Glo 72 h): -0.225 | inhibition ([3]; at 0.5 µM, stronger effect = higher value): 12.8% (inactive) and -24.1% (inactive) and -14.5% (inactive) | inhibition ([3]; measured here: combination with BGB IC20, at 0.005 µM): -8.46% and 7.63% and 14% | inhibition ([3]; measured here: combination with BGB IC40, at 0.005 µM): -8.25% and -29.3% and -2.14% | inhibition [3, 18]: -22.1% and -15.3% and -25.2% | inhibition ([3]; measured here: combination with cisplatin, at 0.5 µM, stronger effect = higher value): 91.7% and -25.4% and 35.7% | inhibition ([3]; measured here: combination with cisplatin, at 5 µM, stronger effect = higher value): 65.8% and 67.6% and 88% | inhibition ([4]; BGB combo, at 5 µM): 86.4% and 89.9% and 88.8% | inhibition ([4]; at 0.5 µM): 87.6% (active) and 87.3% (active) and 83.2% (active) | inhibition ([4]; cisplatin combo, at 5 µM): 81.7% and 86.5% and 82.8% | inhibition [4, 19]: 88.2% and 89.8% and 84.6% | inhibition [4, 20]: 86.2% and 82.4% and 79.7% | inhibition ([4]; single agent, at 5 µM): 88.8% and 90% and 87.7% | inhibition ([5]; BGB IC20 combo, at 0.005 µM): -3.49% and -7.36% and -23.1% | inhibition ([5]; BGB IC40 combo, at 0.005 µM): -5.04% and 4.53% and 16% | inhibition ([5]; BGB IC40 combo, at 0.05 µM): 26% and 33.4% and 30.2% | inhibition ([5]; at 0.5 µM): -22.9% (inactive) and -37.1% (inactive) and -18.5% (inactive) | inhibition ([5]; cisplatin combo, at 0.05 µM): 26% and 30.8% and 27.7% | inhibition ([5]; cisplatin combo, at 0.5 µM): -43.1% and -45% and -7.88% | inhibition ([5]; cisplatin combo, at 5 µM): -24% and -19.7% and -23.1% | inhibition ([5]; measured here: 5 uM single agent, at 5 µM): -32.2% and -6.79% and -21% | inhibition ([6]; at 0.5 µM): -17.1% (inactive) and -7.38% (inactive) and 7.19% (inactive) | inhibition [6, 18]: -7.29% and 0.139% and -43.6% | inhibition [6, 21]: 49.7% and 24.2% and 32.2% | inhibition [6, 22]: 66.7% and 77.2% and 68.3% | inhibition ([7]; at 0.5 µM): 86.6% (active) and 90.3% (active) and 89.1% (active) | inhibition ([7]; measured here: with BGB IC20, at 0.5 µM): 76.2% and 85.7% and 83.4% | inhibition ([7]; measured here: with BGB IC20, at 5 µM): 72.1% and 73.5% and 75.1% | inhibition ([7]; measured here: with cisplatin IC20, at 0.5 µM): 91.2% and 91.9% and 89.4% | inhibition ([7]; measured here: with cisplatin IC20, at 5 µM): 90.4% and 93.2% and 92.8% | inhibition ([7]; single agent, at 5 µM): 92.2% and 93.6% and 92.8% | inhibition ([8]; at 0.5 µM): 68.5% (inactive) and 65.4% (inactive) and 40.8% (inactive) | inhibition ([8]; measured here: combination with BGB at IC20, at 0.5 µM): 53% and 49.8% and 5.09% | inhibition ([8]; measured here: combination with cisplatin at IC20, at 0.5 µM): 70.5% and 84.6% and 51.6% | inhibition ([9]; at 0.5 µM): 92.5% (active) and 91.3% (active) | inhibition ([9]; measured here: combo with BGB at IC20, at 0.5 µM): 87.4% and 87.6% and 86.6% | inhibition ([9]; measured here: combo with cisplatin at IC20, at 0.5 µM): 96.8% and 96.7% and 96% | inhibition ([10]; at 0.5 µM): 36.9% (inactive) and 40.6% (inactive) and 36.4% (inactive) | inhibition ([10]; measured here: inhibition with BGB combination, at 0.05 µM): -8.95% and 6.66% and -8.78% | inhibition ([10]; measured here: inhibition with cisplatin combination, at 0.05 µM): 34.8% and 31% and 33.4% | inhibition ([11]; at 0.5 µM): -9.87% (inactive) and -8.63% (inactive) and -0.27% (inactive) | inhibition [11, 21]: 22.8% and 20.6% and 41.7% | inhibition [11, 22]: 40.3% and 52.4% and 57.5% | inhibition ([12]; at 0.5 µM): 67.3% (inactive) and 69.9% (inactive) and 70.3% (inactive) | inhibition ([12]; measured here: BGB combination, at 0.5 µM): 56.1% and 61.1% and 59% | inhibition ([12]; measured here: BGB combination, at 5 µM): 58% and 56% and 66.5% | inhibition ([12]; measured here: cisplatin combination, at 0.5 µM): 71.9% and 76.1% and 74.4% | inhibition ([12]; measured here: cisplatin combination, at 5 µM): 77.8% and 78.1% and 78.7% | inhibition ([13]; BGB combination, concentration series, at 5 µM): 71.1% and 55.2% and 80.4% | inhibition ([13]; at 0.5 µM): 43.5% (inactive) and 49.4% (inactive) and 43.9% (inactive) | inhibition ([13]; cisplatin combination, concentration series, at 5 µM): 101% and 97.9% and 125% | inhibition [14]: 70% (inactive) and 73.6% (inactive) and 72.6% (inactive) | inhibition ([14]; measured here: combo with BGB IC20): 71.3% and 72.2% and 72.3% | inhibition ([14]; measured here: combo with cisplatin IC20): 58.6% and 65% and 62% | inhibition ([15]; at 0.5 µM): -11% (inactive) and -2.39% (inactive) and 3.77% (inactive) | inhibition ([15]; cisplatin combination, at 0.5 µM): 30.6% and 26.6% and 14.1% | inhibition ([15]; cisplatin combination, at 5 µM): 52.1% and 55.8% and 69.2% | inhibition ([15]; measured here: BGB IC40 combination 0.05 uM, at 0.05 µM): -18.1% and -16.5% and -27.6% | inhibition ([15]; single agent, at 5 µM): 11.1% and 16.6% and 14.7% | inhibition ([16]; at 0.5 µM): 5.91% (inactive) and 3.99% (inactive) and 14.1% (inactive) | inhibition ([16]; cisplatin combo, at 5 µM): 85.9% and 82.9% | inhibition ([16]; measured here: BGB IC40 combination, at 0.05 µM): -10.4% and -39% and -30% | inhibition [16, 21]: 68.2% and 64.5% and 57.4% | inhibition ([16]; single agent, at 5 µM): 10.1% and 16.5% and 18.8% | inhibition ([17]; at 0.5 µM): 65.3% (inactive) and 70.4% (inactive) and 61.5% (inactive) | inhibition [17, 19]: 73.4% and 66.6% and 67.9% | inhibition [17, 20]: 61.3% and 72.3% and 57.7% | inhibition ([17]; single agent, at 0.05 µM): 71.8% and 61.1% and 53.4% | inhibition ([17]; single agent, at 5 µM): 87.7% and 91.1% and 81.7%
